According to the supplement of paper PMC8728848:
This is one part of a sample in which the strongest signals are shown more often than they occur.

Assays:
Experiment in all cases: glycan array binding signal (z-score within array); higher = stronger binding
Details in all cases: glycan notation: IUPAC condensed, linker removed
[1] = target: Fuc(a1-2)Gal(b1-3)GalNAc
Procedure, shortened: (§1)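 Glycan array data were curated from 3228 arrays in the Consortium for Functional Glycomics database and kept only where the protein sequence was available. Glycan names were converted to IUPAC-condensed notation, and columns mapping to the same glycan were averaged. The binding signal is a within-array Z-score, averaged across arrays of the same protein sequence at different concentrations or buffers and across linkers. Negative Z-scores can be read as non-binding.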

[2] = target: Fuc(a1-2)Gal(b1-3)GalNAc(b1-3)Gal
Procedure, shortened: as §1

[3] = target: Fuc(a1-2)Gal(b1-3)GlcNAc(b1-3)[Fuc(a1-3)[Gal(b1-4)]GlcNAc(b1-6)]Gal(b1-4)Glc
Procedure, shortened: as §1

[4] = target: Fuc(a1-2)Gal(b1-4)GlcNAc(b1-3)Gal(b1-4)GlcNAc(b1-3)Gal(b1-4)GlcNAc
Procedure, shortened: as §1

[5] = target: Fuc(a1-2)Gal6S(b1-4)Glc
Procedure, shortened: as §1

[6] = target: Gal(a1-3)Gal(b1-3)[Fuc(a1-4)]GlcNAc(b1-2)Man(a1-3)[Gal(a1-3)Gal(b1-3)[Fuc(a1-4)]GlcNAc(b1-2)Man(a1-6)]Man(b1-4)GlcNAc(b1-4)GlcNAc
Procedure, shortened: as §1

[7] = target: Gal(b1-3)Gal(b1-4)GlcNAc(b1-2)Man(a1-3)[Gal(b1-3)Gal(b1-4)GlcNAc(b1-2)Man(a1-6)]Man(b1-4)GlcNAc(b1-4)GlcNAc
Procedure, shortened: as §1

[8] = target: Gal(b1-3)GalNAc(b1-3)Gal(a1-4)Gal(b1-4)Glc
Procedure, shortened: as §1

[9] = target: Gal(b1-3)GalNAc(b1-4)Gal(b1-4)Glc
Procedure, shortened: as §1

[10] = target: Gal(b1-4)GlcNAc(a1-6)Gal(b1-4)GlcNAc
Procedure, shortened: as §1

[11] = target: Gal(b1-4)GlcNAc(b1-2)Man(a1-3)Man(b1-4)GlcNAc(b1-4)GlcNAc
Procedure, shortened: as §1

[12] = target: Gal(b1-4)GlcNAc(b1-2)[Gal(b1-4)GlcNAc(b1-4)]Man(a1-3)[Gal(b1-4)GlcNAc(b1-2)Man(a1-6)]Man(b1-4)GlcNAc(b1-4)GlcNAc
Procedure, shortened: as §1

[13] = target: Gal(b1-4)GlcNAc(b1-2)[Gal(b1-4)GlcNAc(b1-4)]Man(a1-3)[Gal(b1-4)GlcNAc(b1-2)[Gal(b1-4)GlcNAc(b1-6)]Man(a1-6)]Man(b1-4)GlcNAc(b1-4)GlcNAc
Procedure, shortened: as §1

[14] = target: Gal3S(b1-3)GlcNAc
Procedure, shortened: as §1

[15] = target: Gal3S(b1-4)GlcNAc6S
Procedure, shortened: as §1

[16] = target: Gal3S(b1-4)[Fuc(a1-3)]Glc6S
Procedure, shortened: as §1

[17] = target: GalNAc(a1-3)GalNAc
Procedure, shortened: as §1

[18] = target: Glc(b1-6)Glc
Procedure, shortened: as §1

[19] = target: GlcA(b1-3)GlcNAc
Procedure, shortened: as §1

[20] = target: GlcNAc(a1-4)Gal(b1-4)GlcNAc(b1-3)Gal(b1-4)Glc
Procedure, shortened: as §1

[21] = target: GlcNAc(b1-6)GalNAc
Procedure, shortened: as §1

[22] = target: Neu5Ac(a2-3)Gal(b1-3)GalNAc6S
Procedure, shortened: as §1

[23] = target: Neu5Ac(a2-3)Gal(b1-3)GlcNAc(b1-3)Gal(b1-4)GlcNAc
Procedure, shortened: as §1

[24] = target: Neu5Ac(a2-3)Gal(b1-3)GlcNAc6S
Procedure, shortened: as §1

[25] = target: Neu5Ac(a2-3)Gal(b1-4)GlcNAc(b1-2)Man(a1-3)[GlcNAc(b1-2)Man(b1-4)GlcNAc(b1-2)Man(a1-6)]Man(b1-4)GlcNAc(b1-4)GlcNAc
Procedure, shortened: as §1

[26] = target: Neu5Ac(a2-3)Gal(b1-4)[Fuc(a1-3)]GlcNAc(b1-6)[Gal(b1-3)]GalNAc
Procedure, shortened: as §1

[27] = target: Neu5Ac(a2-3)Gal6S(b1-4)[Fuc(a1-3)]GlcNAc
Procedure, shortened: as §1

[28] = target: Neu5Ac(a2-3)GalNAc(b1-4)GlcNAc
Procedure, shortened: as §1

[29] = target: Neu5Ac(a2-3)[GalNAc(b1-4)]Gal(b1-4)Glc
Procedure, shortened: as §1

[30] = target: Neu5Ac(a2-6)Gal
Procedure, shortened: as §1

[31] = target: Neu5Ac(a2-6)Gal(b1-4)GlcNAc(b1-3)Gal(b1-3)GlcNAc
Procedure, shortened: as §1

[32] = target: Neu5Ac(a2-6)Gal(b1-4)GlcNAc6S
Procedure, shortened: as §1

[33] = target: Neu5Ac(a2-8)Neu5Ac(a2-8)Neu5Ac
Procedure, shortened: as §1

[34] = target: Neu5Ac9Ac(a2-6)Gal(b1-4)GlcNAc
Procedure, shortened: as §1

B1: Gal 1 (Canis lupus) (protein)
chain: MACGLVASNLSLKPGQCLRVQCEVVPEAKSFVLNLGKDGDNLCLHFNPRFEAHGDVNTIVCNSKDGGAWGEELRESAFPFQPGTVTEVCISFDQADLTIKLPDGYTFKFPNRLNLEAISYLAADGDMKIKCLAFD
- glycan array binding signal (z-score) [1]: -0.289
- glycan array binding signal (z-score) [2]: -0.33
- glycan array binding signal (z-score) [3]: 0.066
- glycan array binding signal (z-score) [4]: 0.432
- glycan array binding signal (z-score) [5]: -0.234
- glycan array binding signal (z-score) [6]: -0.274
- glycan array binding signal (z-score) [7]: 6.47
- glycan array binding signal (z-score) [8]: -0.328
- glycan array binding signal (z-score) [9]: -0.297
- glycan array binding signal (z-score) [10]: 2.97
- glycan array binding signal (z-score) [11]: 1.75
- glycan array binding signal (z-score) [12]: 5.5
- glycan array binding signal (z-score) [13]: 6.78
- glycan array binding signal (z-score) [14]: 3.33
- glycan array binding signal (z-score) [15]: 4.69
- glycan array binding signal (z-score) [16]: -0.286
- glycan array binding signal (z-score) [17]: -0.323
- glycan array binding signal (z-score) [18]: -0.343
- glycan array binding signal (z-score) [19]: -0.294
- glycan array binding signal (z-score) [20]: -0.318
- glycan array binding signal (z-score) [21]: -0.33
- glycan array binding signal (z-score) [22]: -0.333
- glycan array binding signal (z-score) [23]: 1.66
- glycan array binding signal (z-score) [24]: -0.31
- glycan array binding signal (z-score) [25]: 3.31
- glycan array binding signal (z-score) [26]: -0.244
- glycan array binding signal (z-score) [27]: -0.322
- glycan array binding signal (z-score) [28]: -0.307
- glycan array binding signal (z-score) [29]: -0.292
- glycan array binding signal (z-score) [30]: -0.257
- glycan array binding signal (z-score) [31]: -0.32
- glycan array binding signal (z-score) [32]: -0.332
- glycan array binding signal (z-score) [33]: -0.324
- glycan array binding signal (z-score) [34]: -0.303
